# Reference: PubChem BioAssay
# Inconclusive results are not listed. Activity calls are given as the source filed them.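 Rule for the calls, unless noted: active = Her2 level under about 52% in both replicate screens, with viability over 70% of control (limit read from the data); inconclusive = Her2 under the limit in one screen only, or viability under 70%; inactive = Her2 level above the set limit.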
# Experiments:
# [1] = Her2 expression decrease, cell viability multiplex – SKBR3 breast tumor cells, AlphaScreen, ATP viability, primary screen (AID 461); conditions: SKBR3 Her2 protein level, 18-24 h, measured here: SKBR3 viability, ATP luminescence, at 10 µM;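 for Her2 level: lower value means less Her2 protein in the cells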;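 for viability: percent of carrier control wells set as 100% viability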
# [2] = biological target: Receptor tyrosine-protein kinase erbB-2 (Homo sapiens) (UniProt P04626); test: as above; conditions: 18-24 h, at 10 µM, stronger effect = lower value
# Sequence of Receptor tyrosine-protein kinase erbB-2 (Homo sapiens) (P04626 whole entry, looked up): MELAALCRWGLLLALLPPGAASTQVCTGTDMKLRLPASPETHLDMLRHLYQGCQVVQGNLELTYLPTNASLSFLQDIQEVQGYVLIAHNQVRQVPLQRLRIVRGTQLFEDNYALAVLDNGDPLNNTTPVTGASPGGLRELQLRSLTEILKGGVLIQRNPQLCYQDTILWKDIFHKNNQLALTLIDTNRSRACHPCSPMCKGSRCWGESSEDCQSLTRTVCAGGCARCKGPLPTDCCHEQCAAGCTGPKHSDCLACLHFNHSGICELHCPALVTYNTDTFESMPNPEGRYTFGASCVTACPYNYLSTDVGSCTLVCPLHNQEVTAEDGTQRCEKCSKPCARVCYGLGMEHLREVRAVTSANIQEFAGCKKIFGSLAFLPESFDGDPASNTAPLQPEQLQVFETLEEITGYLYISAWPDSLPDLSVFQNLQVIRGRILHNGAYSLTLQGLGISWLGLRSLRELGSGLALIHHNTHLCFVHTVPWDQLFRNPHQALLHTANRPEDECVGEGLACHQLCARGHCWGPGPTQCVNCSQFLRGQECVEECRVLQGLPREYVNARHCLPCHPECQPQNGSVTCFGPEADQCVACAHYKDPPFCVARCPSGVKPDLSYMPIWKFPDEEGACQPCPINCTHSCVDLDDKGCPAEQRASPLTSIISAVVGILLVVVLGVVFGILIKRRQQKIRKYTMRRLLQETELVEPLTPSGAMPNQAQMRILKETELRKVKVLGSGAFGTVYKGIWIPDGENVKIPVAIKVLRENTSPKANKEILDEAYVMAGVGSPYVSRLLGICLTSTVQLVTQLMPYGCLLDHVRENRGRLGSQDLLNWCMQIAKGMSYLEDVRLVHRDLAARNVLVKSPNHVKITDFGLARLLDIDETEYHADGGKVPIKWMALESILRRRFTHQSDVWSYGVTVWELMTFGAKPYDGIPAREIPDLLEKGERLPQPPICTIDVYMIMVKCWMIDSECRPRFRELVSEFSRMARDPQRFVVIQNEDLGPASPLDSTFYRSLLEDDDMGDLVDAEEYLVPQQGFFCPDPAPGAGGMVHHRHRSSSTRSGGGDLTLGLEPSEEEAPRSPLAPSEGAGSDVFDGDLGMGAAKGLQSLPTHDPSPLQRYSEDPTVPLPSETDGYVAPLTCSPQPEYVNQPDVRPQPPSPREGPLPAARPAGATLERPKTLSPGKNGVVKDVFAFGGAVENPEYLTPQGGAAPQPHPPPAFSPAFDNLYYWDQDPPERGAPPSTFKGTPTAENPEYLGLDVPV
# [3] = reduced viability of SK-BR-3 breast cancer cells – cell-based, 24 h, human, pilot screen (AID 572;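 active = viability at or below 10% of carrier control in both of two separate runs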;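 note: compound exposure lasted between 18 and 24 h rather than exactly 24 h; 100% = carrier-treated control wells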); conditions: SK-BR-3 viability, CellTiter-Glo luminescence, at 10 µM, stronger effect = lower value
# [4] = HUVEC growth inhibition – cell-based, human, primary screen (AID 575;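 active = viability at or below 30% in both replicate assays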;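 note: 100% = median of untreated cell wells with 0.1% DMSO on each plate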); conditions: HUVEC proliferation, CellTiter-Glo luminescence, 72 h; at 10 µM; stronger effect = lower value
# [5] = H69AR cell proliferation blockers – human, duplicate replicates, primary screen (AID 580;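 active = viability at or under a set limit in both replicates, limit being median viability minus 3 SD, cut at about 48% in these data, passing the limit was not always enough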;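 note: 100% = mean luminescence of untreated wells and 0% = no signal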); conditions: H69AR lung tumor cells viability, ATP luminescence, 72 h; at 10 µM; stronger effect = lower value
# [6] = MRP1 drug-resistance reversers in H69AR cells – cell-based, doxorubicin co-treatment, pilot screen (AID 601;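 active = viability loss from added drug above about 55%, and viability with drug at most 40%, in both replicates, limit read from the data, passing the limit was not always enough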); conditions: CellTiter-Glo, 72 h, at 10 µM; for differential viability (reversal): stronger effect = higher value
# [7] = yeast transport mutant growth inhibition pilot in 384-well plates, post-Golgi transport modulator project (AID 636; in the data active = inhibition above about 31%); conditions: absorbance 615 nm, about 18 h, stronger effect = higher value
# [8] = growth suppression of yeast trafficking mutant, preliminary HTS, modulators of trafficking downstream of Golgi apparatus project, 1536-format plate, OD 615 nm (AID 637; in the data active = inhibition above about 30%); conditions: yeast transport mutant growth, absorbance 615 nm, 18 h; stronger effect = higher value
# [9] = S. cerevisiae growth inhibition in permissive medium (OD615), pilot counter-assay for S. cerevisiae lifespan shortening project, permissive growth control (AID 705;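 active = growth inhibition above 25% in both replicates, a cutoff set 3 SD above the mean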); conditions: OD615, 24 h, at 10 µM, stronger effect = higher value
# [10] = S. cerevisiae growth inhibition in restrictive medium, OD615, pilot screen, restrictive growth control, yeast lifespan reduction project (AID 706;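 active = growth inhibition above a set limit, 3 SD over mean compound inhibition, in both replicates, cut at about 43% in these data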;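 note: modified DeaD lifespan yeast strain shifted to restrictive glucose medium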); conditions: OD615, 48 h, at 10 µM, stronger effect = higher value
# [11] = doxorubicin toxicity protection in MRP-1 cells – H69AR cells, CellTiter-Glo, duplicate, MRP-1 activator project, pilot screen (AID 807;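 active = viability increase at or above a cutoff of the median across tested compounds plus 3 SD, cut at about 8.5% in these data, passing the limit was not always enough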;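 note: compound pretreatment 18-22 h then 72 h combined with doxorubicin; 0% = doxorubicin alone and 100% = vehicle without doxorubicin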); conditions: H69AR viability with doxorubicin, CellTiter-Glo luminescence; at 10 µM; stronger effect = higher value
# [12] = viability of HCT116 without oncogenic beta-catenin – human colon tumor cells, pilot screen (AID 823;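 active = cell viability at or below a set limit in both duplicate runs, the limit being the all-compound median minus 4 SD, cut at about 23% in these data, passing the limit was not always enough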;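 note: 0% = wells killed by 20 µM Hyamine and 100% = untreated DMSO cell wells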); conditions: HCT116 beta-catenin knockout viability, CellTiter-Glo, 60 h; at 10 µM; stronger effect = lower value
# [13] = viability of PTEN-null HCT116 cells – cell-based, HCT116 clonal line, CellTiter-Glo, pilot screen (AID 824;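 active = viability at or below 27.92% in each of two runs, the all-compound median minus 4 SD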;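 note: 0% = 20 µM Hyamine control and 100% = vehicle cell control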); conditions: HCT116 PTEN-deleted viability, 60 h, at 10 µM, stronger effect = lower value
# [14] = RAM pathway blockade in budding yeast – dse1pr::URA3 reporter, 5-FOA selection, pilot screen (AID 869;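 active = inhibition over a set limit, the all-compound mean plus 3 SD, in both replicate runs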;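 note: 0% = DMSO wells with no growth and 100% = 10 µM 1-NA-PP1 with full growth; RAM network block rescues cells from 5-FOA so hits raise OD615 growth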); conditions: S. cerevisiae dse1pr::URA3 5-FOA growth, OD615, 2 d; at 10 µM; stronger effect = higher value; strain carries analog-sensitive mutant Cbk1 kinase
# [15] = RAM signaling pathway blockade in yeast – S. cerevisiae, Pdr1DBD-CYC8 efflux-inhibited sensitized strain, primary screen (AID 1298;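 active = RAM network inhibition above 8.4% in each of two replicates, 3 SD over the compound average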;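 note: 0% = DMSO untreated cells without growth and 100% = 10 µM 1-NA-PP1 full growth; higher means more yeast growth rescued from 5-FOA killing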); conditions: S. cerevisiae cbk1-as DSE1-URA3 strain, 5-FOA growth OD615, 2 d; at 50 µM; stronger effect = higher value
# [16] = H69AR cells + 2 uM doxorubicin, measured here: viability with 2 uM doxorubicin, stronger effect = lower value
# [17] = H69AR cells, compound alone cytotoxicity
Structure (SMILES),viability [1] [%],Her2 level [2],viability [3],viability [4],viability [5],differential viability (reversal) ([6]; H69AR cells + 2 uM doxorubicin),"viability [6, 16] [%]","viability [6, 17] [%]",inhibition [7],inhibition [8],growth inhibition [9],growth inhibition [10],viability increase [11],viability [12],viability [13],inhibition [14],RAM network inhibition [15]
COc1cc2c(cc1OC)-c1nnc(-c3cccs3)n1C(C)(C)C2,64.5,95.5% (inactive),64.5% (inactive),114% (inactive),102% (inactive),2.48% (inactive),99.1,102,0.13% (inactive),-4.17% (inactive),-11.8% (inactive),-8.72% (inactive),-2.78% (inactive),90.4% (inactive),80.6% (inactive),0.115% (inactive),0.94% (inactive)
CCCCSc1nc(CCC)cc(=O)[nH]1,86.5,118% (inactive),86.5% (inactive),91.9% (inactive),88.2% (inactive),-0.345% (inactive),88.5,88.2,2.05% (inactive),-12.5% (inactive),-14.4% (inactive),-14.4% (inactive),-1.29% (inactive),99.6% (inactive),104% (inactive),0.635% (inactive),6.04% (inactive)
Cc1nnc(SCC(=O)NCc2ccccc2)s1,97.5,110% (inactive),97.5% (inactive),81.2% (inactive),101% (inactive),1.61% (inactive),99.3,101,-1.43% (inactive),-2% (inactive),-11.3% (inactive),-11.3% (inactive),-1.46% (inactive),101% (inactive),102% (inactive),0.99% (inactive),4.69% (inactive)
CC(=O)N(C(C)=O)c1ncc2c([nH]c3ccccc32)c1C#N,106,95% (inactive),106% (inactive),53.4% (inactive),61.4% (inactive),-20.5% (inactive),81.9,61.4,-8.13% (inactive),-7.26% (inactive),-10.9% (inactive),-11.2% (inactive),-7.26% (inactive),66.9% (inactive),64.7% (inactive),1.25% (inactive),6.06% (inactive)
CCc1cc2c(=O)c(-c3nc4ccccc4[nH]3)coc2c(CN2CCC(C)CC2)c1O,96,116% (inactive),96% (inactive),99.1% (inactive),82.6% (inactive),0.66% (inactive),82,82.6,-1.03% (inactive),1.83% (inactive),6.25% (inactive),18.5% (inactive),-2.14% (inactive),92.3% (inactive),85.6% (inactive),-0.2% (inactive),-2.41% (inactive)
CCn1c(SCC(=O)Nc2cccc(C)c2)nc2c(c1=O)SC(C)C2 (stereo unspecified),90,88% (inactive),90% (inactive),99% (inactive),76.7% (inactive),3.39% (inactive),73.3,76.7,-3.07% (inactive),-0.67% (inactive),-3.52% (inactive),-4.62% (inactive),-3.09% (inactive),95.1% (inactive),88.9% (inactive),2.52% (inactive),10.2% (inactive)
CC(c1ccccc1)n1cnc2ccccc21 (stereo unspecified),82,104% (inactive),82% (inactive),93.4% (inactive),93.5% (inactive),0.135% (inactive),93.3,93.5,-1.15% (inactive),0.33% (inactive),-3.42% (inactive),0.48% (inactive),-1.05% (inactive),103% (inactive),95.2% (inactive),-0.115% (inactive),0.83% (inactive)
C=C(C)c1cccc(C(C)(C)NC(=O)NCC2CCCO2)c1 (stereo unspecified),94,98% (inactive),94% (inactive),79.9% (inactive),93.7% (inactive),7.16% (inactive),86.5,93.7,0.77% (inactive),-8.5% (inactive),-6.62% (inactive),-9.92% (inactive),-0.54% (inactive),94.7% (inactive),96.2% (inactive),1.77% (inactive),1.07% (inactive)
CCN(CC)C(=O)C1CCCN(c2ncnc3c2cnn3-c2ccc(Cl)cc2)C1 (stereo unspecified),94.5,96.5% (inactive),94.5% (inactive),49.2% (inactive),86.1% (inactive),2.38% (inactive),83.7,86.1,-4.4% (inactive),-2.17% (inactive),-7.13% (inactive),5.38% (inactive),3.1% (inactive),66% (inactive),69.7% (inactive),0.62% (inactive),-2.04% (inactive)
CSc1nc2ccccc2c(=O)n1N,109,94.5% (inactive),109% (inactive),93.9% (inactive),97.5% (inactive),4.46% (inactive),93.1,97.5,-3.78% (inactive),-1.48% (inactive),-16.4% (inactive),6.12% (inactive),-1.1% (inactive),92.2% (inactive),103% (inactive),1.75% (inactive),4.29% (inactive)
COc1ccc(-n2c(Cc3cccn3C)nnc2SCC(=O)Nc2cccc(Cl)c2)cc1,103,89% (inactive),103% (inactive),63.3% (inactive),85.3% (inactive),-2.28% (inactive),87.6,85.3,-2.8% (inactive),-2.67% (inactive),4.36% (inactive),21.3% (inactive),-1.93% (inactive),76.5% (inactive),62.4% (inactive),0.615% (inactive),11% (inactive)
O=C(c1ccc2c(c1)OCCO2)N1CCCCC1,117,97% (inactive),117% (inactive),91.8% (inactive),101% (inactive),-1.2% (inactive),102,101,-0.91% (inactive),0.17% (inactive),3.7% (inactive),6.82% (inactive),-1.22% (inactive),97.2% (inactive),97.4% (inactive),0.88% (inactive),5.28% (inactive)
CCCCC(NS(=O)(=O)c1ccc(OC)cc1)C(=O)O (stereo unspecified),110,108% (inactive),110% (inactive),101% (inactive),98.4% (inactive),4.5% (inactive),93.9,98.4,-0.39% (inactive),-4.17% (inactive),-19.3% (inactive),-7.24% (inactive),0.29% (inactive),99.1% (inactive),97.1% (inactive),1.7% (inactive),3.29% (inactive)
CCOC(=O)/C(C#N)=C(/C)c1ccc(OC)cc1,96,104% (inactive),96% (inactive),110% (inactive),102% (inactive),5.39% (inactive),96.2,102,-2.53% (inactive),-7.74% (inactive),-14.7% (inactive),-5.52% (inactive),0.09% (inactive),99.5% (inactive),99% (inactive),1.11% (inactive),3.87% (inactive)
CCN1CCN(C(=O)Cn2ncc3ccsc3c2=O)CC1,101,110% (inactive),101% (inactive),89.8% (inactive),97% (inactive),4.04% (inactive),93,97,-3.73% (inactive),0.5% (inactive),-0.535% (inactive),2.34% (inactive),1.63% (inactive),105% (inactive),101% (inactive),1.72% (inactive),0.51% (inactive)
CCOc1ccccc1N1Cc2cc(C)c(C)cc2C1,92.5,104% (inactive),92.5% (inactive),90.4% (inactive),88.1% (inactive),-9.66% (inactive),97.7,88.1,-6.27% (inactive),-0.83% (inactive),-16.8% (inactive),-12.1% (inactive),-2.58% (inactive),63.6% (inactive),59.3% (inactive),2.19% (inactive),2.05% (inactive)
Nc1nc2n(n1)C(c1cccc(Br)c1)CC(c1ccc(F)cc1)N2 (stereo unspecified),85,109% (inactive),85% (inactive),98.8% (inactive),111% (inactive),-6.81% (inactive),117,111,-1.03% (inactive),-6.5% (inactive),2.49% (inactive),11.9% (inactive),0.72% (inactive),89.3% (inactive),89.3% (inactive),0.875% (inactive),2.61% (inactive)
Clc1ccc(Nc2ncnc3c2cnn3-c2ccccc2)cc1,116,90.5% (inactive),116% (inactive),86% (inactive),78.7% (inactive),7.29% (inactive),71.4,78.7,-4% (inactive),0% (inactive),-10.8% (inactive),-13.1% (inactive),-2.81% (inactive),81.7% (inactive),74.8% (inactive),0.855% (inactive),-0.47% (inactive)
